# Experimental data taken from PubChem BioAssay AID1159524 (National Center for Advancing Translational Sciences (NCATS), 2015).
# Among all 410,000 compounds or so, about 5,100 (1.2%) were called active. Not shown: some 8% with an inconclusive outcome. The sample holds actives, similar compounds and a random draw of the others, so the mix is not that of the screen. A number with no mark means an inactive call. Calls follow the shape of the full dose curve; tested in HEK293T cells.
# Test: High Throughput Screening for Foot and Mouth Disease Virus Antivirals; also: read-out not given here; nearly all actives have a fitted effect of over 45% in size
# Settings: FMDV antiviral cell-based qHTS; series mostly up to 57.9 µM; activity change, negative = inhibition: at the top concentration
# % is scaled to controls: 0 for no effect and ±100 for the full control effect; potency is read from the fitted curve at half-maximal effect.
Compound,"activity change, negative = inhibition",Potency
CCCc1[nH]nc2c1C(c1ccc(Br)s1)C(C#N)=C(N)O2 (stereo not drawn),–,25.1 µM (active)
O=c1c(-c2ccc(F)cc2)nc2cnc(N3CCOCC3)nc2n1-c1ccccc1,-17.7%,–
O=C(NCC(c1ccc(Cl)cc1)N1CCOCC1)c1ccccc1F (stereo not drawn),-11%,–
O=C(CN1C(=O)c2ccccc2S1(=O)=O)N1CCc2ccccc21,–,0.794 µM (active)
COc1ccc(CC(=O)Nc2ccc(-c3nc4ccccc4s3)c(C)c2)cc1,13.8%,–
Cn1cc(-c2nc3cncnc3n(-c3ccccc3)c2=O)c2ccccc21,-0.0407%,–
CCn1ccnc1C[C@@H]1COc2ccccc2O1,6.47%,–
Cc1c(C(=O)NCC2CCCN(C)C2)cnn1-c1nccc(-c2ccco2)n1 (stereo not drawn),-4.89%,–
COc1ccc(-n2c(=O)c(-c3cn(C)c4ccccc34)nc3cnc(OC)nc32)cc1,-6.96%,–
Cn1c(=O)c([N+](=O)[O-])c(Oc2ccccc2)c2ccccc21,–,28.2 µM (active)
CS(=O)(=O)N1CCC2(CC1)CN(Cc1cc(C(F)(F)F)cc(C(F)(F)F)c1)C2,-10.7%,–
CCc1ccc(-n2nnc(-c3nc(-c4ccccc4)no3)c2C)cc1,27.4%,–
CC(=O)c1ccc(NC(=O)CSc2nnc(NC(=O)Nc3ccccc3)s2)cc1,27.2%,–
CC(=O)OC1C2CCC3C1(CC(O)[C@@]1(O)[C@@H](CC(O)C1(C)C)[C@]3(C)O)C[C@@]2(C)O (stereo partly drawn),–,inactive
O=C(c1csnn1)N1CCC2(CC1)CN(c1ncccn1)C2,-1.68%,–
CC1CCCN(Cc2nc3c(c(=O)n(C)c(=O)n3C)n2CC(=O)c2ccccc2)C1 (stereo not drawn),0%,–
COc1cccc(CNc2nccn(-c3ccc(OC)c(OC)c3)c2=O)c1,-12.6%,–
CC(=O)OCC(=O)C1CCC2C3CCC4=CC(=O)CC[C@@]4(C)C3CC[C@]12C (stereo partly drawn),-5.9%,–
CCCCc1nnc(NC(=O)CSc2nc(N)cc(=O)[nH]2)s1,6.16%,–
CC=CCn1c(SCCCc2ccccc2)nc2c1c(=O)[nH]c(=O)n2C,-12.5%,–
COc1ccc(CCNC2=C(Cl)C(=O)N(Cc3ccccc3)C2=O)cc1OC,–,25.1 µM (active)
Fc1ccc(-c2csc(-c3ccc(C4SCCS4)cc3)n2)cc1F,75.2%,–
CC(=O)Nc1cc(C(=O)NCc2ccc(F)cc2)ccc1Sc1ccc(F)cc1,-26.4%,–
O=C(CC(c1cccs1)N1Cc2ccccc2C1=O)Nc1ccc(F)cc1F (stereo not drawn),23.6%,–

Compound,"activity change, negative = inhibition",Potency
COc1ccc2[nH]cc(CCNc3cc(-c4ccccc4CN(C)C)ncn3)c2c1,-6.42%,–
CCc1ccc(C(=O)NNC(=O)C2CCN(c3ncnc4sc(C)c(C)c34)CC2)cc1,–,31.6 µM (active)
Cc1cccc(CC(=O)Nc2cccc(-c3cn4cccnc4n3)c2)c1,18.4%,–
Cc1nc(-c2ccccc2)cn2c1nc1ccccc12,-9.62%,–
Cc1ccc(S(=O)(=O)N2CCC(C(=O)Nc3cc(C)ccc3C)CC2)cc1,-22.2%,–
COc1ccc(CCNC(=O)c2ccc(CS(=O)(=O)c3ccc(Br)cc3)o2)cc1OC,–,31.6 µM (active)
Cc1ccc(CNC(=O)COC(=O)C2CCC2)cc1,–,31.6 µM (active)
O=C(c1cccc(Cl)c1)N1CCN(CCc2ccncc2)CC1,-13.6%,–
CCOC(=O)c1c(NC(=O)CCl)sc(C(=O)N(CC)CC)c1C,–,20 µM (active)
CC(C)C(NS(=O)(=O)c1ccc(-c2ccc(Br)cc2)cc1)C(=O)O (stereo not drawn),19.1%,–
CCC(C)(C)c1ccc(OCC(=O)N(C)C)c(C(C)(C)CC)c1,–,31.6 µM (active)
CCOC(=O)[C@]12Cc3cc(OC)ccc3[C@H]1N(C(C)C)C(=O)c1ccccc12,–,31.6 µM (active)
COc1ccc(CN2CCOc3c(cc(-c4ncc(C(F)(F)F)cc4Cl)cc3OCC3CCCO3)C2)c(O)c1 (stereo not drawn),-12.2%,–
COCc1c(C(=O)NC2CCCCC2)cnn1-c1nccc(-c2ccccc2OC)n1,-1.95%,–
O=C(Nc1nc2ccc(F)cc2s1)c1nc(SCc2ccccc2F)ncc1Cl,-23.3%,–
COc1cccc(CNC(=O)Cn2c(=O)c3cccn3c3ccc(F)cc32)c1OC,-21.5%,–
COc1ccccc1CNc1cc(-c2ccccc2CN(C)C)ncn1,-23.5%,–
N#CC(C#N)=Cc1cc(O)c(O)c([N+](=O)[O-])c1,-7.05%,–
CCn1c(CSc2nc(C)cc(C)n2)nnc1SCC(N)=O,-14.6%,–
C=CC(C1=CC(=O)C=CC1=O)c1ccc(O)cc1 (stereo not drawn),-1.66%,–
CCOC(=O)Cc1ccc(NC(=O)Nc2c[nH]c(=O)[nH]c2=O)cc1,-3.16%,–
CN1CCCCCC1C(=O)NCCN1Cc2ccccc2OC(c2ccsc2)C1 (stereo not drawn),0.0789%,–
CC(C)OC(=O)c1ccc(NCc2cc(O)ccc2O)cc1Cl,–,8.91 µM (active)
CCOC(=O)c1cc2c(=O)n3ccccc3nc2n(Cc2ccco2)c1=NC(=O)c1ccc(F)cc1,1.4%,–

Compound,"activity change, negative = inhibition",Potency
CCN(CC)S(=O)(=O)c1ccc2c(c1)N(CC(=O)NCC(C)c1ccccc1)C(=O)CO2 (stereo not drawn),-2.75%,–
O=C(Nc1c(-c2ccc(F)cc2)nc2ccccn12)c1cccc(F)c1,-6.72%,–
COc1ccc(CC(=O)Nc2nnc3n2CCS3)cc1OC,-3.67%,–
Cc1ccc(NC(=O)CSc2nc3c([nH]c4ccccc43)c(=O)n2-c2ccccc2)c(C)c1,-23.2%,–
CC(=O)Nc1c(C)nn(-c2ccccc2)c1N1CCC(C(=O)Nc2cc(Cl)ccc2C)CC1,-1.41%,–
CCCn1c(C)cc(C(=O)COC(=O)c2c(C)nn(-c3ccccc3)c2C)c1C,–,35.5 µM (active)
Cn1c(SCC(=O)N2CCCc3ccccc32)nc2ccccc2c1=O,–,12.6 µM (active)
COc1cccc(NC(=O)N2CCN(C(=O)c3nsc4ccccc34)CC2)c1,17.7%,–
O=C(CCCC(=O)N1CCN(c2cccc(Cl)c2)CC1)c1ccccc1,6.15%,–
CCNc1ccc(C(=O)OCC(=O)N2c3ccccc3NC(=O)C2(C)C)cc1[N+](=O)[O-],–,20 µM (active)
C=CCN1CCC2(C)c3cc(O)ccc3CC1[C@@H]2C (stereo partly drawn),-3.63%,–
COCCNc1cc(-c2c(C)noc2C)ncn1,-19.3%,–
CC(=O)Nc1ccc(S(=O)(=O)N2CCN(CCCOc3cc(C)ccc3C)CC2)cc1,–,31.6 µM (active)
COc1ccc2[nH]cc(CCNCc3ccc(Br)cc3)c2c1,-2.27%,–
CCOC(=O)c1ccc(NC(=O)c2nc(SCc3ccc(F)cc3)ncc2Cl)cc1,-13.5%,–
CCCc1nc2c([nH]1)C(c1cccnc1)C(C#N)=C(N)O2 (stereo not drawn),-18.1%,–
O=C(Nc1ccc2c(c1)nc1n2CCCCC1)c1cc(S(=O)(=O)N2CCOCC2)ccc1Cl,–,25.1 µM (active)
Cn1c(=O)oc2cc(S(=O)(=O)N3CCC(C(=O)Nc4ccc(OC(F)(F)F)cc4)CC3)ccc21,-14%,–
Cc1ccccc1-c1nc(CS(=O)(=O)CC(=O)N2CCc3ccccc3C2)c(C)o1,-27%,–
CCOC(=O)C1CCCN(C(=O)c2ccc3c(c2)sc2nc(-c4ccc(CC)cc4)cn23)C1 (stereo not drawn),–,14.1 µM (active)
Cc1nnc(SCc2cccc(Cl)c2)n(N)c1=O,-10.6%,–
CN(c1ccccc1)S(=O)(=O)c1cc(C(=O)OCC(=O)N2CCN(C(=O)c3ccco3)CC2)ccc1Cl,–,25.1 µM (active)
COc1ccc(-c2cc(-c3ccc(F)cc3)nc3c2COc2ccccc2-3)cc1,-12.8%,–
C=CCNC(=S)N/N=C/c1ccc(C)s1,1.06%,–

Compound,"activity change, negative = inhibition",Potency
O=C(COC(=O)CNC(=O)C1CCCCC1)NCc1ccccc1,2.61%,–
COC(C)C(C(=O)OCC1=CCN2CC[C@H](O)[C@@H]12)C(C)C (stereo partly drawn),-2.63%,–
CN(C)C1CN(Cc2cn(Cc3ccccc3)nn2)S(=O)(=O)C1 (stereo not drawn),-13.3%,–
CCOC(=O)c1c(C(C#N)C#N)cc(C)nc1C,18.2%,–
CCC1CCCCN1S(=O)(=O)c1ccc(NC(=O)c2cc(=O)c3ccccc3o2)cc1 (stereo not drawn),–,20 µM (active)
Cc1no[n+]([O-])c1COc1ccccc1/C=C1\NC(=S)NC1=O,-20.6%,–
CC1=Nc2cc(C(=O)N3CCC(C)CC3)ccc2Sc2ccc(Cl)cc21,-11.8%,–
COCCn1c(=O)c(-c2cc(F)cc(F)c2)nc2cnc(N3CCNCC3)nc21,0.569%,–
Cc1[nH]c2ccccc2c1/C=C(/C#N)C(=O)NC(C)C,-22.7%,–
Cc1ccc(C)c(N2CCN(C(=O)Cn3ncc4c(=O)oc5ccc(C)cc5c43)CC2)c1,0%,–
COc1ccc2[nH]cc(CCNc3ncnc4ccc(-c5ccc(C(=O)N(C)C)cc5)cc34)c2c1,13.8%,–
COC(=O)c1ccc(NC(=O)CCc2c(C)nn(-c3ccc(N4CCCC4)nn3)c2C)cc1,8.9%,–
COCCNC(=S)N/N=C/c1c(C)[nH]c2ccccc12,–,20 µM (active)
COc1cccc(C(=O)NC(=O)Nc2nc(C)cc(C(F)(F)F)n2)c1,-4.85%,–
CCC(Oc1ccccc1)C(=O)OCC(=O)Nc1c(C)nn(-c2ccccc2)c1C (stereo not drawn),-16.5%,–
CCc1nc2cc(C(=O)NCC3CCS(=O)(=O)C3)cc(NC(=O)c3ccccc3OC)c2n1C (stereo not drawn),-9.72%,–
CC1CN(Cc2nc3c(c(=O)n(C)c(=O)n3C)n2Cc2cccc(Cl)c2)CC(C)O1 (stereo not drawn),-21.5%,–
COc1ccc(C2=NS(=O)(=O)N(C)C(C(=O)N3CCCCC3)=C2)cc1,-9.97%,–
CCOC(=O)C(=Cc1ccccc1OC)C(=O)OCC,–,28.2 µM (active)
CC(C)[C@@H]1NC(=O)[C@H](Cc2ccccc2)NC(=O)[C@@H](CC(=O)O)NC(=O)CNC(=O)[C@H](CCCNC(=N)N)NC1=O,1.14% [at 39.8 µM],–
COC(=O)c1ccccc1NC(=O)Cn1c(=O)cc(C)c2c(C)nn(-c3cccc(Cl)c3C)c21,-15.1%,–
Cc1nn(CC(=O)NCC2CCCO2)c(=O)c2cc3ccccc3n12 (stereo not drawn),2.47%,–
CCOC(=O)c1cc(OC(=O)c2ccccc2Cl)n(-c2ccccc2)n1,-8.7%,–
CCc1nc2c(OCc3ccc(Cl)cc3Cl)cccn2c1N(C)C(=O)C(C)C,–,31.6 µM (active)

Compound,"activity change, negative = inhibition",Potency
CN(C)CCc1c[nH]c2ccc(Cn3cncn3)cc12,-0.17%,–
COCCn1c(=O)c(-c2cccs2)nc2cnc(N3CCN(C)CC3)nc21,-1.14%,–
CC(=O)Nc1ccc(C(=O)Nc2nc(-c3cc(C)n(Cc4ccccc4)c3C)cs2)cc1,–,22.4 µM (active)
Cc1ccc(Cn2cc(CN3CC(N4CCN(C)CC4)CS3(=O)=O)nn2)cc1 (stereo not drawn),-21.6%,–
CCCN(C/C=C\I)[C@@H]1CCc2cccc(O)c2C1,-10.2%,–
CSc1ccccc1N1CCN(CCCCCC(=O)NC2CCCc3ccccc32)CC1 (stereo not drawn),-25%,–
CC(C)CNc1ncnc2c1cnn2Cc1ccc(Cl)cc1,-26.3%,–
Cc1cc(C)cc(-n2c(SCC(=O)NCC3CCCO3)nc3c([nH]c4ccccc43)c2=O)c1 (stereo not drawn),0.888%,–
CCc1nc2c(OCc3cccc(OC)c3)cccn2c1N(C)C(=O)C(C)C,-16.8%,–
Cc1onc(-c2c(F)cccc2Cl)c1C(=O)Nc1cccc(S(=O)(=O)N2CCCCC2)c1,-23.2%,–
O=C(Cc1ccc(Cl)cc1)NCC(c1cccs1)S(=O)(=O)c1ccc(Cl)cc1 (stereo not drawn),-11.8%,–
O=C(COc1nc2ccccc2nc1N1CCOCC1)NCC(F)(F)F,-17.8%,–
COc1ccccc1-c1ccnc(-n2ncc(C(=O)NCCc3ccncc3)c2C)n1,19%,–
Nc1nc2c(ncn2[C@@H]2O[C@H](COP(=O)(O)OP(=O)(O)OP(=O)(O)O)[C@@H](O)C2O)c(=O)[nH]1 (stereo partly drawn),-4.64%,–
CN(Cc1ccco1)c1ncncc1-c1ccoc1,-19.8%,–
CN[C@@H]1[C@H](O[C@H]2[C@H](O[C@H]3[C@H](O)[C@@H](O)[C@H](N=C(N)N)[C@@H](O)[C@@H]3N=C(N)N)O[C@@H](C)[C@]2(O)CO)O[C@@H](CO)[C@H](O)[C@H]1O,3.92%,–
CC(C)CNC(=O)C1CCCN(S(=O)(=O)c2ccc(-n3cnnn3)cc2)C1 (stereo not drawn),-21.6%,–
NC1=CC(=O)C(=O)c2cccnc21,–,39.8 µM (active)
COc1ccccc1-c1cc(NCc2cccs2)ncn1,9.02%,–
CNc1ncnc2ccc(-c3cccc(NS(C)(=O)=O)c3)cc12,-18.8%,–
CCCCCCCCCCCC(=O)O[C@H](CC(=O)O)C[N+](C)(C)C,-1.5%,–
CC(C)NC[C@H](O)c1ccc2ccccc2c1,-13.9%,–
